# The full data set covers some 7,900 targets. This sample favours those with a hit. About 0.6% of all pairs of compound and target were hits. Unmarked numbers belong to inactive results.
# Columns and labels:
# Test in all cases: log2 fold change, soluble protein after heating vs DMSO (PISA); higher = thermal stabilisation; K562 cells, 10 uM, 30 min; active = over 0.2 and 3.5 SD of the protein, either way, in both replicates (recomputed)
# [1] = compound: CC[C@@H]1C(=O)N(C)c2cnc(Nc3ccc(C(=O)NC4CCN(C)CC4)cc3OC)nc2N1C1CCCC1
# Method in brief: (§1)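 Quantification of soluble protein used TMTpro 16plex LC-MS/MS, with channel sums equalised. Samples were the supernatant after 21,000xg for 90 min of pooled aliquots from K562 cells (2×10^6 cells/mL) treated with 10 μM compound for 30 min, heated for 3 min over 48°C-58°C, and extracted in PBS with 0.5% NP-40 at 4°C. Values, from duplicates, describe thermal stability against control samples on a log2 fold-change scale.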
# [2] = compound: CC[C@@H]1C(=O)N(C)c2cnc(Nc3ccc(C(=O)N[C@H]4CC[C@H](N5CCN(CC6CC6)CC5)CC4)cc3OC)nc2N1C(C)C [volasertib]
# Method in brief: as §1
# [3] = compound: CC[C@H](C)N1C=C(C2=C(C=C(C=C21)C3=CN=C(C=C3)N4CCNCC4)C(=O)NCC5=C(C=C(NC5=O)C)C)C
# Method in brief: as §1
# [4] = compound: CC[C@H](C)[C@@H](C(=O)N[C@@H]([C@@H](C)O)C(=O)N[C@@H](CC(C)C)C(=O)[C@]1(CO1)C)NC(=O)[C@H]([C@@H](C)CC)N(C)C(=O)C [epoxomicin]
# Method in brief: as §1
# [5] = compound: CCn1c(C(=O)N(C2CC2)C2CC2)cc2c3c(ncn3C)c(Nc3cc(C)n(C)n3)nc21
# Method in brief: as §1
# [6] = compound: CCn1cc(-c2ccnc3[nH]c(-c4cccc(CN(C)C)c4)cc23)c(-c2ccc(NC(=O)N(C)C)cc2)n1
# Method in brief: as §1
# [7] = compound: CN(C)CC(=O)Nc1ccc2[nH]c(=O)c3ccccc3c2c1
# Method in brief: as §1
# [8] = compound: CN(CCOC1=CC=C(C=C1)C[C@H]2C(=O)NC(=O)S2)C3=CC=CC=N3 (racemic) [rosiglitazone]
# Method in brief: as §1
# [9] = compound: CN1C2=C(C3=C1C(=O)N(N=C3)CC4=CC(=CC=C4)N)SC(=C2)S(=O)C
# Method in brief: as §1
# [10] = compound: CN1CCC(CNc2ccc3ncc(-c4cccc(OC(F)(F)F)c4)n3n2)CC1
# Method in brief: as §1
# [11] = compound: CN1CCN(CCOc2cc(OC3CCOCC3)c3c(Nc4c(Cl)ccc5c4OCO5)ncnc3c2)CC1 [saracatinib]
# Method in brief: as §1
# [12] = compound: CN1CCN(c2nc(C3=C(c4c[nH]c5ccccc45)C(=O)NC3=O)c3ccccc3n2)CC1 [sotrastaurin]
# Method in brief: as §1
# [13] = compound: CN1CC[C@H](c2c(O)cc(O)c3c(=O)cc(-c4ccccc4Cl)oc23)[C@H](O)C1 [alvocidib]
# Method in brief: as §1
# [14] = compound: CN1CCc2c(c3ccccc3n2Cc2ccc(C(=O)NO)cc2)C1 [Tubastatin A]
# Method in brief: as §1
# [15] = compound: CNC(=O)C1=CC=CC=C1NC2=NC(=NC=C2Cl)NC3=C(C=C(C=C3)N4CCOCC4)OC
# Method in brief: as §1
# [16] = compound: CNC(=O)c1ccc(Nc2ncc(C(F)(F)F)c(NCc3nccnc3N(C)S(C)(=O)=O)n2)cc1 [defactinib]
# Method in brief: as §1
# [17] = compound: CNCc1ccc(-c2[nH]c3cc(F)cc4c3c2CCNC4=O)cc1 [rucaparib]
# Method in brief: as §1
# [18] = compound: CNc1nc(-c2ccc3c(N)n[nH]c3c2)cc(N2C[C@@H](C(=O)NC3CCCCC3)CC[C@H]2C)n1
# Method in brief: as §1
# [19] = compound: COC(=O)N[C@@H](C)CNc1nccc(-c2cn(C(C)C)nc2-c2cc(Cl)cc(NS(C)(=O)=O)c2F)n1 [encorafenib]
# Method in brief: as §1
# [20] = compound: COC(=O)[C@H](CCSC)NC(=O)C1=C(C=C(C=C1)NC[C@H](CS)N)C2=CC=CC=C2
# Method in brief: as §1
# UniProt O75146, sequence (O75146 whole entry, looked up): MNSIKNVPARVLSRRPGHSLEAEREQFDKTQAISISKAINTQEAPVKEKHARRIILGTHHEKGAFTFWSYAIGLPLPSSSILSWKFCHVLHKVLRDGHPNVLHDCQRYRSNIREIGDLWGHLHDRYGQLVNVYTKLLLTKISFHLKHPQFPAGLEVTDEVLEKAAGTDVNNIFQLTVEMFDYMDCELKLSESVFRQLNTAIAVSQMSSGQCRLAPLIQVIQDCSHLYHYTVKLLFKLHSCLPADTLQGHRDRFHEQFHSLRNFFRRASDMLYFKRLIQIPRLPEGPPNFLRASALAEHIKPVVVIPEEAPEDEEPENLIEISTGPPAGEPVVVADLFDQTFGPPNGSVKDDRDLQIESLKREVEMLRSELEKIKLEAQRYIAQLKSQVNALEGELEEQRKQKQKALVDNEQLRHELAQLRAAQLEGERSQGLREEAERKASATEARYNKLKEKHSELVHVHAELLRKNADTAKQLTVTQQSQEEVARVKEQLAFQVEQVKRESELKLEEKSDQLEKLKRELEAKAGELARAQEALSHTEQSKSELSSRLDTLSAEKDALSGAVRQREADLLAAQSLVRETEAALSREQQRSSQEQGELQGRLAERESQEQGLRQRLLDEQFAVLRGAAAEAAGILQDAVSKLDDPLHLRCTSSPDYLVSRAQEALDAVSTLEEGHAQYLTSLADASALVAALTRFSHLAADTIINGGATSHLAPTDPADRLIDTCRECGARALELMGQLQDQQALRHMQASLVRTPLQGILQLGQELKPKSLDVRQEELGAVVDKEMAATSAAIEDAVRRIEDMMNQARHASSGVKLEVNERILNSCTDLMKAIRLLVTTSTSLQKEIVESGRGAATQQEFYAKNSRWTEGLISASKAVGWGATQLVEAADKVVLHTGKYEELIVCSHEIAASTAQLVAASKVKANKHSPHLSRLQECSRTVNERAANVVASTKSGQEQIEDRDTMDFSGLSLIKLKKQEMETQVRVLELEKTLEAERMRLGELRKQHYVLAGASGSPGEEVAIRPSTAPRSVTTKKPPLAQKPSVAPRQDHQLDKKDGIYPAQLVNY
# UniProt P22830, sequence (P22830 whole entry, looked up): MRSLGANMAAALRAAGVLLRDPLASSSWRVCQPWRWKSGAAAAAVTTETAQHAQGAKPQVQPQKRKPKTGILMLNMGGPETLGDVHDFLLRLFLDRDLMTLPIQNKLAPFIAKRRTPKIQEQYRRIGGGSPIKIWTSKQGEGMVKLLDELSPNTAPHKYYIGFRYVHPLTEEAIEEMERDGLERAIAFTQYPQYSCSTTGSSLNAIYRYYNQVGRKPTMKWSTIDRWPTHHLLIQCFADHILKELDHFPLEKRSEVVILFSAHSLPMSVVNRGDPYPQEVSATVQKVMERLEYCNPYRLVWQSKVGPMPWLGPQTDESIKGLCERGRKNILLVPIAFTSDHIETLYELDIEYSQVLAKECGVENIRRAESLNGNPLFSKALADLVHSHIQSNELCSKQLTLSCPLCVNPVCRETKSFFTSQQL
# UniProt Q9UKD1, sequence (Q9UKD1 whole entry, looked up): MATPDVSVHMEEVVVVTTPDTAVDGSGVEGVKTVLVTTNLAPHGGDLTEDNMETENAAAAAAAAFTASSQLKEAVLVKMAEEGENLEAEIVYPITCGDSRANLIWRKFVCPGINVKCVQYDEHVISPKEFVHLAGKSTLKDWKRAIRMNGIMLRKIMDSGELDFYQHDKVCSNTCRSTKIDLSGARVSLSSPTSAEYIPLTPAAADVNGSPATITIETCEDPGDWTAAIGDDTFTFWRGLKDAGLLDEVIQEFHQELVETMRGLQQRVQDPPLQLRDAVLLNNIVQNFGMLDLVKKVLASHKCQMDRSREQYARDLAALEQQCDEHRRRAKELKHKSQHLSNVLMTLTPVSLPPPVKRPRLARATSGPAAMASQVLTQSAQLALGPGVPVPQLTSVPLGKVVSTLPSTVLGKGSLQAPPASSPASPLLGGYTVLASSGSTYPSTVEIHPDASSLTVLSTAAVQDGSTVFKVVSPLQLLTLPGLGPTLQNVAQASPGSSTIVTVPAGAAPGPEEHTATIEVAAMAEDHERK
# UniProt P23327, sequence (P23327 whole entry, looked up): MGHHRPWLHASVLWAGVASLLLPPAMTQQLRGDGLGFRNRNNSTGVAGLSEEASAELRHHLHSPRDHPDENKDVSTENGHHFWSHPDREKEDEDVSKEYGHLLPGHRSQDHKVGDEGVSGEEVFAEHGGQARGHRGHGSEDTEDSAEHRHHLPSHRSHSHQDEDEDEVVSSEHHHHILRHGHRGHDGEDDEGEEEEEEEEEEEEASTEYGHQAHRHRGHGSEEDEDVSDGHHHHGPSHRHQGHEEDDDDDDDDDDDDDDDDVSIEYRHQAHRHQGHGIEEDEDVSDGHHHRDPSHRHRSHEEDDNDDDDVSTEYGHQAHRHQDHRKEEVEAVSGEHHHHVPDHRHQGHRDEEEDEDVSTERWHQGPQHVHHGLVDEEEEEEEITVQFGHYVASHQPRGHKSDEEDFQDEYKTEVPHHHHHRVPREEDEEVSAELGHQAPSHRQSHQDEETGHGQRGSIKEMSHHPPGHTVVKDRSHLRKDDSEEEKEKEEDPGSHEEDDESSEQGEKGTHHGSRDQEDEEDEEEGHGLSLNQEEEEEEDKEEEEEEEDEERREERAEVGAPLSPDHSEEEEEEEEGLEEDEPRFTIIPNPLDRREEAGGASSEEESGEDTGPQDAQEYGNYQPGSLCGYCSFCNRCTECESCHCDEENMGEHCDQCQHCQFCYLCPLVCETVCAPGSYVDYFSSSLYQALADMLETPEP
# UniProt P22087, sequence (P22087 whole entry, looked up): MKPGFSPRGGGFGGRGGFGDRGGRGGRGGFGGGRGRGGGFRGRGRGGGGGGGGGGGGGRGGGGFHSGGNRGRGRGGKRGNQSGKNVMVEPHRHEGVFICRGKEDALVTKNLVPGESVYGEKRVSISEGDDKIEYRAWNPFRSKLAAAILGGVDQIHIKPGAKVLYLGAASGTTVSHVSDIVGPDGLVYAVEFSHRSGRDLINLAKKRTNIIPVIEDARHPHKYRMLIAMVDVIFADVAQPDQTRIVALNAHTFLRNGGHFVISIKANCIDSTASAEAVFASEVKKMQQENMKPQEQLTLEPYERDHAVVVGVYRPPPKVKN
# UniProt Q96I24, sequence (Q96I24 whole entry, looked up): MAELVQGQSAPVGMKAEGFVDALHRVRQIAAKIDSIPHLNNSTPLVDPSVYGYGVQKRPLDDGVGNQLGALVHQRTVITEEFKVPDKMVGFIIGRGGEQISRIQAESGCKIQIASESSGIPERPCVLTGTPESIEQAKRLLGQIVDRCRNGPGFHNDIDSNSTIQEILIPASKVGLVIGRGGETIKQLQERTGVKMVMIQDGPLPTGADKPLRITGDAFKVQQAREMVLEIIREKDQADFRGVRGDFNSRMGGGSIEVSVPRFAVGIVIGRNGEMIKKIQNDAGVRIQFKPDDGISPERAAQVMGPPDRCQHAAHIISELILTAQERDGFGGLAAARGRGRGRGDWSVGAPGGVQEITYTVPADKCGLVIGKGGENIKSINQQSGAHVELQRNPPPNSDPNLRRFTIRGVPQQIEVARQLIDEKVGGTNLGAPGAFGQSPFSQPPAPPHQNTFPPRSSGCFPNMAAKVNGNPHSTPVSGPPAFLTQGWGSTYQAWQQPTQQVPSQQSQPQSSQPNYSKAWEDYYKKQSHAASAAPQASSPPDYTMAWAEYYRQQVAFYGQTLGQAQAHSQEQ
# UniProt P78417, sequence (P78417 whole entry, looked up): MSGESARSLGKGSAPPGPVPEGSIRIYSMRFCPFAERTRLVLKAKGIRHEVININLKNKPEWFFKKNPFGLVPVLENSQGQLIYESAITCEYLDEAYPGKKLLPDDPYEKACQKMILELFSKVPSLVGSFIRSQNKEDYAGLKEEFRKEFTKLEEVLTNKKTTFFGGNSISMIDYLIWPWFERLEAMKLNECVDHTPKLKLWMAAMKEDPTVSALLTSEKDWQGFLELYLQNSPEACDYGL
# UniProt Q96JB3, sequence (Q96JB3 whole entry, looked up): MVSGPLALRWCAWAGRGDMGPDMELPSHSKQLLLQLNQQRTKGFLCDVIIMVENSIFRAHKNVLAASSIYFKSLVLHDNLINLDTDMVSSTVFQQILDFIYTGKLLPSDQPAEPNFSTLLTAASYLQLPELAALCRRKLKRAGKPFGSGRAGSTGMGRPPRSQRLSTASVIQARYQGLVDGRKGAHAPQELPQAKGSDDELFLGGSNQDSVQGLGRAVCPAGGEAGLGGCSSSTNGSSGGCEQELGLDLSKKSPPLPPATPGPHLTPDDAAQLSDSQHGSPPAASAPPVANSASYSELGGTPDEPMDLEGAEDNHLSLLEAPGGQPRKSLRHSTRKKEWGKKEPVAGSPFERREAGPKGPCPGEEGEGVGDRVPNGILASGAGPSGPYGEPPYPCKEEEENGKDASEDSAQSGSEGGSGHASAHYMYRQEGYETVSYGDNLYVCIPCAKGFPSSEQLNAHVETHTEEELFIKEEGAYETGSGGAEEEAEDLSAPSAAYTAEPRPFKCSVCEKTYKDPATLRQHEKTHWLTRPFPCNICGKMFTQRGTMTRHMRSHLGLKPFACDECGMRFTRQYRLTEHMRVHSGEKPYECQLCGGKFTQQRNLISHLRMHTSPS
# UniProt P63218, sequence (P63218 whole entry, looked up): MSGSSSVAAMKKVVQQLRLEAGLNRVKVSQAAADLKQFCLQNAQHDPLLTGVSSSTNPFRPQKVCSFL
# UniProt O14929, sequence (O14929 whole entry, looked up): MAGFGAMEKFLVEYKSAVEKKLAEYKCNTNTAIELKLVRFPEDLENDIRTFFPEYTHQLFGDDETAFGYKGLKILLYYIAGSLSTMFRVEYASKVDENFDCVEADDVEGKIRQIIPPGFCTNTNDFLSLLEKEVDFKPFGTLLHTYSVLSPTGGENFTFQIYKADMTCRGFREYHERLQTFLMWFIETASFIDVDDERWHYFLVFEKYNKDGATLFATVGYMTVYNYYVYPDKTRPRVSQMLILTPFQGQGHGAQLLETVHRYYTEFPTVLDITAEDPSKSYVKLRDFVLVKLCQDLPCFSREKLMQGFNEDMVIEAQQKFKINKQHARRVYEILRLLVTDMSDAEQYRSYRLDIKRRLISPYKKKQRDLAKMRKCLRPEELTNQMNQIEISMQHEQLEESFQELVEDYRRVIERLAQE
Target,log2 fold change [1],log2 fold change [2],log2 fold change [3],log2 fold change [4],log2 fold change [5],log2 fold change [6],log2 fold change [7],log2 fold change [8],log2 fold change [9],log2 fold change [10],log2 fold change [11],log2 fold change [12],log2 fold change [13],log2 fold change [14],log2 fold change [15],log2 fold change [16],log2 fold change [17],log2 fold change [18],log2 fold change [19],log2 fold change [20]
GNG5 (UniProt P63218),0.105,0.033,-0.117,0.556 (active),0.059,0.004,-0.07,-0.045,-0.014,0.144,0.022,0.033,0.019,0.049,0.028,-0.041,-0.002,-0.041,-0.073,-0.008
HIP1 (UniProt O00291),0.027,-0.23,-0.095,0.085,0.005,0.031,-0.045,-0.007,-0.063,-0.148,0.078,-0.079,-0.102,0.038,0.008,-0.001,0.065,-0.024,-0.048,-0.001
GALNT1 (UniProt Q10472),-0.06,-0.218 (active),-0.011,-0.068,-0.005,-0.041,-0.011,0.003,-0.074,0.106,-0.026,0.03,-0.005,0.064,0.039,-0.046,0.008,-0.047,-0.037,-0.005
GSTO1 (UniProt P78417),0.005,0.08,0.009,0.013,0.036,-0.052,-0.007,0.018,-0.082,0.084,0.027,0.094,-0.016,-0.021,-0.034,0.001,-0.09,-0.004,0.001,0
HAT1 (UniProt O14929),-0.185,-0.313 (active),0.02,0.035,0.014,-0.057,-0.007,0.049,-0.081,0.026,0.047,-0.058,-0.209,0.036,0.05,-0.139,-0.066,-0.061,0.064,-0.017
FECH isoform 2 (UniProt P22830),0.399,0.368,0.037,-0.088,0.251,0.203,0.001,0,-0.123,0.163,-0.035,0.008,-0.016,-0.12,0.245,0.102,0.043,0.538,-0.033,-0.116
FBL (UniProt P22087),0.283,0.151,-0.034,-0.396,-0.106,0.184,-0.143,-0.144,0.359,0.34,0.11,-0.016,0.262,-0.022,-0.012,0.375,0.511,0.002,0.096,0.023
FUBP3 (UniProt Q96I24),0.061,-0.251 (active),0.045,0.021,0.025,0.064,-0.028,0.016,0.02,0.059,0.012,0.05,0.129,-0.092,-0.039,0.184,0.167,-0.049,-0.003,-0.032
GMEB2 (UniProt Q9UKD1),0.05,-0.282 (active),0.062,0.156,-0.059,-0.048,0.018,0.145,-0.03,-0.075,0.018,-0.019,-0.197,0.051,-0.065,-0.156,0.275 (active),-0.023,-0.007,0.008
HRC (UniProt P23327),0.01,0.043,-0.014,-0.061,-0.016,-0.023,0.005,-0.008,-0.107,-0.013,0.063,0.057,0.02,-0.125,0.009,-0.011,0.01,-0.057,-0.066,0.043
HNRNPUL2 (UniProt Q1KMD3),0.172,0.135,-0.023,-0.084,-0.036,0.092,-0.012,-0.007,0.131,-0.013,-0.023,0.039,0.166,0.065,-0.06,0.259 (active),0.125,-0.017,0.007,0.006
HIST2H2BF isoform 2 (UniProt Q5QNW6),-0.043,0.153,-0.079,-0.243,0.017,0.231,-0.22,-0.055,0.398,0.084,-0.084,0.074,0.144,0.093,-0.044,0.313,0.325,0.039,0.015,0.05
HK2 (UniProt P52789),-0.156,-0.813 (active),0.086,0.049,-0.127,0.016,-0.001,0.032,-0.028,-0.038,0.008,-0.075,-0.054,-0.006,-0.334 (active),-0.08,-0.011,-0.045,0.026,-0.005
HIP1R (UniProt O75146),-0.035,-0.268 (active),0.015,0.051,-0.04,-0.016,-0.017,0.067,0.026,-0.134,0.051,-0.045,-0.069,0.007,0.037,-0.063,0.018,0.015,-0.019,0.016
HIC2 (UniProt Q96JB3),0.028,-0.19,0.032,-0.134,0.126,0.128,-0.035,-0.185,0.164,-0.006,-0.152,-0.236,0.033,-0.034,-0.011,-0.008,0.142,-0.019,0.045,0.089
HDGFL2 (UniProt Q7Z4V5),-0.019,0.014,-0.043,0.012,-0.006,0.015,-0.011,-0.004,0.006,-0.033,0.01,0.119,0.007,0.013,-0.061,-0.07,-0.051,-0.058,-0.016,0.036
